The supplement of paper PMC6555819

Experiments:
Test in all cases: PBM binding z-score (relative to random genomic background probes); higher = stronger binding; sequences stand for … in GC…GCGATTGACAGCGTAGAATGAAGG
[1] = test system: RARb homodimer (NR concentration 270 nM)
Procedure, shortened: (§1)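 Custom Agilent 4×180K protein-binding microarrays carried double-stranded probes, each with a 34-nt variable region. These regions held direct-repeat seeds, single-nucleotide variants, half-site ablations and random human genomic background sequences. Ligand-free nuclear receptor dimers were incubated on the arrays for 1 h, antibodies against each partner (one per run) detected binding, and scanned fluorescence was regression-normalized. Binding z-scores take the random background probes as reference.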

[2] = test system: RARg:RXRa (NR concentration 270 nM, RXRa partner concentration 90 nM)
Procedure, shortened: as §1

[3] = test system: RARg homodimer (NR concentration 270 nM)
Procedure, shortened: as §1

[4] = test system: RXRa DBDmut IVT, anti-RXR (DBD mutation: RXRa K156A/R161A, NR concentration 90 nM)
Procedure, shortened: as §1

[5] = test system: RXRa homodimer (NR concentration 180 nM)
Procedure, shortened: as §1

[6] = test system: THRa:RXRa (NR concentration 90 nM, RXRa partner concentration 90 nM)
Procedure, shortened: as §1

[7] = test system: THRa homodimer (NR concentration 90 nM)
Procedure, shortened: as §1

[8] = test system: VDR homodimer (NR concentration 270 nM)
Procedure, shortened: as §1

Sequence	PBM binding z-score [1]	PBM binding z-score [2]	PBM binding z-score [3]	PBM binding z-score [4]	PBM binding z-score [5]	PBM binding z-score [6]	PBM binding z-score [7]	PBM binding z-score [8]
CGTCCATGGTCATAGGAGGTCAGTGAAGACAGAT	3.47	2.87	2.8	0.0145	2.18	3.83	0.621	1.16
AGAATGAGGTTAAGATCAGGGACACAGAATACAT	1.6	2.36	2.14	1.14	2.48	3.39	2	1.12
TCGAGTGGGTTACCAATGGGGCATTCAGCTTTCT	0.278	0.678	-0.504	-0.00783	0.312	-0.369	-1.25	-1.02
TCGAGTAGGTTAGTCGGGGCATACAGCCAACATA	0.452	0.28	0.255	0.235	0.45	1.02	-0.188	-0.0779
CCACACAGGTGAGAAGGTAACTCAGCCTCGATTA	0.713	0.766	0.648	0.395	0.675	0.428	0.324	-0.221
CAAACTAGGTCACGAAATGTCAAAGTCGAATGAC	3.6	4.86	5.58	2.02	3.79	3.51	1.5	1.1
CCAGACAGGTGAGAAGGTAACTAAGCCTCGATTA	0.66	0.524	0.586	-0.275	0.277	0.221	-0.101	-0.0907
AGTCAAAGTTCATCTAGGTACCGTAAGATATGCT	3.72	5.39	5.76	4.67	4.36	3.05	-0.565	5.46
CGTCAAATTTCAAGGTAACGTAACAGAAAGCAGC	-0.107	0.0405	0.398	-0.0368	0.32	2.11	1.27	-0.239
CCTTACGGGTCACTCCAGGTTATAGCCTCGGAGT	3.1	4.3	4.02	1.01	4.02	5.14	0.467	1.13
CCTATTAGTTGACCCTAAGGGCAACCGAAGCTCG	3.48	4.12	2.5	0.762	5.73	4.02	3.25	1.72
GCTGCTAGGTCAACTGATGGTCAGTTAAAGCTCG	3.55	5.17	5.45	1.51	2.85	3.15	1.05	-0.147
CGAACGAGGGCATGAGTTGTTAGCAAATGCCGAT	0.54	0.951	1.44	2.23	0.556	1.08	-0.284	1.12
GATACAGGGTCAGTTAGAGGCCAGAGTATGGAAA	3.21	5.99	4.52	1.88	3.67	2.73	0.565	1.51
CCTCGGAGGACAACAGCAGGTCAGAGCTGCCAGA	2.46	2.16	2.22	0.024	0.692	2.01	0.482	0.0855
TTACCAAAGTGAGCTGAGGTCGTTGATCCAACTC	0.526	0.117	-0.105	-0.0811	0.805	3.02	1.36	1.95
GTCCCAAGGTGAATAGGTCGTTGATGAGTAGGCG	2.13	2.88	1.42	-0.179	1.67	2.06	0.76	0.582
CTACCAAGGTGGACAAGGTCGTTGATTACTATTC	1	0.429	0.319	0.874	0.711	1.81	0.933	1.68
ACAGACAGGTGAGTGGAGGTAACTCAGCTGGACG	0.51	0.417	0.421	-0.468	0.451	2.29	-0.0738	-0.0506

Sequence	PBM binding z-score [1]	PBM binding z-score [2]	PBM binding z-score [3]	PBM binding z-score [4]	PBM binding z-score [5]	PBM binding z-score [6]	PBM binding z-score [7]	PBM binding z-score [8]
ATACGAAGGTGATCGTGAGGTCGTTGATACTAAC	1.55	2.15	0.985	0.65	1.6	3.28	1.94	2.48
ATCTCTAGGTAAGGATAGTTCAGTGAATGCAAAT	1.05	0.45	0.907	0.233	-0.127	1.21	0.86	0.73
CCGACTGGGGCTGAAAGGTTACCATACCATCCGG	1.92	1.33	0.724	-0.859	1.75	0.974	-0.189	-0.252
TCGAGTAGATTAGTCGGGGCATTCAGCCAACATA	-0.464	-0.658	-0.665	0.38	-0.393	-0.269	-0.485	-0.548
CCGACTGGGGCAGTAAGGTTACCATACCATCCGG	1.56	0.667	0.917	-1.01	0.78	1.87	1.08	0.0425
TCTATTAGTTGATTAGGGCAAACGAAACAGCGGA	0.43	0.388	0.663	0.888	0.631	0.515	0.119	0.435
CCATACGGGTCACGAGGTTATAGCACGACGAGCG	3.99	6.02	5.35	1.27	7.38	3.55	1.09	2.45
GGAACGAGGCCATTCGAGTTGATAGCATGGCGAT	-0.135	0.361	0.706	2.13	-0.125	2.23	-0.443	1.7
CGAACGAGGGGATGAGTTGATAGCAAATGCCGAT	-0.429	-0.0531	0.201	0.534	0.0402	-0.246	-0.206	0.579
CCTGCTAGATCAATGGTCAGCTAAAGCAGCTCGC	-0.343	-0.647	-0.492	0.00874	-0.596	-0.908	-1.01	-0.711
CGTCCAAGGTCAATGCTCGGTCAGTGAAAGCATT	4.62	6.85	6.5	3.69	5.11	3.71	2.09	2.86
CCTATTTGTTGACCATAAGGGCAACCGAAGCTCG	2.18	0.901	1.09	0.849	0.768	1.78	1.89	0.782
ATCGAAAGGTCGACGAGATGAGTATACACCGTTT	2.29	3.91	3.95	1.01	4.04	1.72	-0.43	0.403
TCAAATAGGTAATACAGGTGAAAGTCGGCATCTA	0.557	0.633	0.49	1.74	1.14	0.877	-0.0126	0.0898
TCAAGTAGGTTACCAATGGGGCATTCAGCTTTCT	1.04	1.42	0.77	1.45	0.978	0.342	-0.498	-0.25
ATCTCTAGGTAAAGAAAGTTCAGTGAATGCAAAT	2.33	1.43	1.59	0.781	0.876	1.22	0.318	1.71
TCATATAGGTAAACAGGTGGAAGTCCGTAAGTTA	0.247	0.462	0.0474	1.38	0.624	0.188	0.00908	0.154
CCTACTGGGCCAAAGGTCACTGATTCCAATGCTC	4.91	6.24	5.46	0.634	7.03	3.42	1.29	1.88
GGAGACAGGTGAAACGCAGGTAACTCAGGGTGGC	0.55	1.11	0.252	-0.648	0.638	1.48	0.0199	-0.609

Sequence	PBM binding z-score [1]	PBM binding z-score [2]	PBM binding z-score [3]	PBM binding z-score [4]	PBM binding z-score [5]	PBM binding z-score [6]	PBM binding z-score [7]	PBM binding z-score [8]
CAGACTGGGGCAAGGTTACCATAACGCACAGCCA	1.35	1.16	1.52	-0.141	1.34	1.41	0.328	0.0721
GCTAGTTGGTCAGTAAAGGGTCACACACCGGTCG	4.43	4.33	3.73	0.428	3.78	2.77	0.995	1.74
CCGACTGGGACAAAGGTTACCATACTCAGTACGA	1.88	2.42	1.43	0.478	2.21	1.75	0.208	-0.0207
CCTAGCAGGCCAATCTGGGTCACTAAAGGCTTGA	2.01	0.915	1.17	0.23	0.402	3.4	0.446	0.000244
CAAACTAGGTCAGCGGAAGGTCAAAGTCCGCATG	5.24	7.66	6.32	1.11	4.98	4.05	1.64	2.6
CCTATTAGTTGATCATAAGGGCAACCGAAGCTCG	1.43	0.898	0.868	0.845	0.308	1.69	1.05	1.1
GCGACCGGGGCAAAGCAGGTTACCATAAGGTTGG	1.47	1.97	1.54	-0.485	0.949	3.71	-0.0146	-0.132
GCTTGTAGATCAAGGTTAAGTAAGACTAAGCTAA	0.397	0.425	0.177	0.147	0.706	2.36	-0.276	-0.509
AGAATGACGTTATACGTAGATCAGGGAAGAAAGT	-0.508	-0.123	0.109	-0.541	-0.108	-0.592	-1.02	-0.467
GCTTACGGGTCAAAGGGTATAGCATGAATAGAAT	2.63	5.24	4.04	2.41	7.03	2.8	-0.191	1.45
GTACCAAGGTGAATAGGACGTTGATGAGTAGGCG	0.539	0.543	0.959	-0.489	0.542	1.24	0.345	0.0653
TCATATAGGTAAAAGGTGACAGTCGGTGTGGTAA	1.71	1.48	0.836	1.66	2.28	1.4	0.394	0.0898
CCTAGCAGGCCAGGGTCACTCTAGCATTTCGCTT	2.58	2.69	2.31	0.701	2.88	2.56	0.876	1.14
TCTTGTAGTTCAAGCAGGTTAAGAAAGCCTGAGT	1.48	1.44	1.65	2.37	1.47	1.63	-0.0988	2.02
CGAACTAGGTCAGAACAGAACAGTGAAGGATGAT	1.65	2.36	3.14	0.286	1.16	1.34	-0.073	-0.0834
GCTTGTAGATCAGGGTTAAGAAAGACTAAGCTAA	0.053	0.416	0.152	0.053	0.823	0.939	-0.435	0.148
ATCTCTAGGTAACAAGTTGAGTGAAAGAGAGGAC	0.79	0.858	0.91	-0.013	0.381	1.41	0.716	0.639
ATCTCTAGTTAACAAGTTCAGTGAAAGAGAGGAC	1.64	1.07	1.06	1.03	0.676	1.12	0.867	2.76
AATACAGGGTCACTAGGCCAGAGAAGGTACGAAT	3.45	5.18	4.96	2.58	5.52	3.52	1.18	2.31
